Giardia FBPA inh – blocks Giardia fructose-bisphosphate aldolase activity | purified Giardia FBPA | actives 0.71% (n = 290,000) | Potency, µM (series often up to 59.6 µM), inactives show top-dose activity, negative = inhibition, actives largely listed as inhibitors; also: nearly all actives have a fitted effect of over 55% in size
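40 nM FBPA preincubated 10 min at RT with compound (up to 57.5 uM final), then substrate plus GAPDH/TPI/NAD/arsenate coupling and diaphorase/resazurin added. Fluorescence read after 20 min at RT, 525/598 nm.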
RE007 growth inh – less growth of the S. pombe RE007 Vpr strain; Potency, µM (highest dose often 92.2 µM), for the others: at the top dose activity change, negative = less growth, actives largely listed as inhibitors; actives 0.21% (n = 360,000); S. pombe RE007 Vpr strain, BacTiter-Glo ATP luminescence, 24 h; AID 651644; active = well fitted falling curve with a large enough effect; inconclusive = small, poorly fitted or top-dose-only effect; inactive = no such curve, though single readings can be large or run the other way; also: nearly all actives have a fitted effect of over 50% in size
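Fission yeast RE007 carrying one integrated HIV-1 vpr copy, seeded at OD 0.01 in PMG+AL medium with 23 nL pinned compound. Grown 24 h at 30 degrees; viability read by BacTiter-Glo luminescence after 5 min.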
TbPYK inhibitor – blocks Trypanosoma brucei pyruvate kinase | TbPYK enzyme, Kinase-Glo Plus ATP luminescence, 45 min | Potency, µM (top dose mostly 76.8 µM), without a hit: at the highest dose activity, negative = inhibition, usual class: inhibitors | actives 0.12% (n = 410,000); also: nearly all actives have a fitted effect of over 50% in size
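Readout: single end-point luminescence (Kinase-Glo Plus, 10 min). Reaction conditions were TbPYK/substrate plus 130 uM ADP, 45 min at RT, pH 7.2 TEA buffer. No-enzyme wells served as controls, and data were normalized before concentration-response fitting.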
LmPK inh – LmPK (Leishmania mexicana) enzyme inhibition; purified LmPK, Kinase-Glo ATP luminescence, 1 h; Potency, µM (highest dose often 57.5 µM), inactives show at the top dose activity change, negative = inhibition, usual class: inhibitors; actives 0.37% (n = 290,000)
Target sequence (Q27686 whole entry, looked up): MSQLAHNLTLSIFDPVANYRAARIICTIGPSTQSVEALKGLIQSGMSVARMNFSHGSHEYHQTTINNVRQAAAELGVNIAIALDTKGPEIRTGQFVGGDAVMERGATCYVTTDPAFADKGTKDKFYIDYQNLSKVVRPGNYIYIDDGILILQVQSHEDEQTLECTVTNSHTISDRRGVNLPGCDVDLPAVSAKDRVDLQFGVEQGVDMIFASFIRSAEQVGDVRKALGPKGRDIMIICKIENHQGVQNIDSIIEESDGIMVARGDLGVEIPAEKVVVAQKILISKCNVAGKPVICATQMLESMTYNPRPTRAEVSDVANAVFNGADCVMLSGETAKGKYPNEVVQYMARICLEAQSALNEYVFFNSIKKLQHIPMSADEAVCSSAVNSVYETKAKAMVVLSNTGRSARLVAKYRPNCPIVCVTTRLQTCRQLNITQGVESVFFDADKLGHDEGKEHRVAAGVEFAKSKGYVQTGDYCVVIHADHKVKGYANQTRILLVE
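In 50 mM imidazole pH 7.2 with 7 mM MgCl2, LmPK (0.1 nM) turned over PEP (0.5 mM) and ADP (0.1 mM) for 1 h at room temperature. Luciferase read-out of ATP.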
An asterisk follows results filed as active; ? = inconclusive; . = no result shown; [ ] = another dose, or the depositor's remark. Shown are actives, neighbours in structure and some others; about 0.95% of the full set was active somewhere. Unless noted, calls follow the shape of the dose curve; as a rule, active = well fitted curve in the direction sought with a large enough effect; inconclusive = small, poorly fitted or top-dose-only effect, or another doubt; inactive = no such curve, though single readings can be large; an effect the other way counts as inactive or inconclusive. % is scaled to controls: 0 for no effect and ±100 for the full control effect; potency is read from the fitted curve at half-maximal effect.

SMILES	Giardia FBPA inh	RE007 growth inh	TbPYK inhibitor	LmPK inh
Cc1ccc2cc(C)c(Sc3nnnn3-c3ccccc3)nc2c1	-20%	18%	1%	2%
COc1ccc(NC(=O)CN2CCN(Cc3ccc4c(c3)OCO4)CC2)cc1OC	18µM*	2%	5%	-24%
CCn1c(-c2cccnc2)n[nH]c1=S	?	5%	?	-5%
CCCSS/C(CCO)=C(/C)N(C=O)Cc1cnc(C)nc1N	.	.	3%	.
O=[N+]([O-])c1ccc(O)c2ncccc12	20µM*	-10%	3%	-1%
O=C1C2C3C=CC(CNS(=O)(=O)c4ccccc4[N+](=O)[O-])(O3)C2C(=O)N1c1ccccc1 (stereo unspecified)	-5%	5µM*	-20%	4%
CO[C@H]1COC(=O)C/C=C\[C@H](C)[C@H](OC)COC(=O)[C@@H](C)NC(=O)C/C=C\[C@@H]1C	1%[12.9 µM]	.	.	.
CCOC(=O)COc1ccc2c(C)c(CCN(CC)CC)c(=O)oc2c1	.	.	21%	.
COc1ccc(C(=O)Nc2ccccc2C(=O)N/N=C/c2ccncc2)cc1OC	-1%	8.9µM*	-29%	14µM*
CCCCNC(=O)Nc1cc(C)on1	2%	-3%	-7%	5%
Cc1ccccc1OCCSc1nc2ccc(NC(=O)c3cccs3)cc2s1	.	.	0%	.
CCOc1cccc(CNC(=O)c2ccc(N3CCCC3)c(NC(=O)NCc3ccc(F)cc3)c2)c1	.	.	-6%	.
N#Cc1cccc(NC(=O)N2CC3(CCN(C(=O)c4cnccn4)CC3)C2)c1	6%	.	0%	.
COCCNc1nc(C)nc2c1nc(-c1ccccc1)n2CCCN1CCCCC1C (stereo unspecified)	6%	.	.	.
CCc1ccc2oc(-c3cccc(N)c3)nc2c1	-5%	10µM*	-7%	?
Cc1ccc(OCc2nc(-c3ccccn3)no2)c(Br)c1	0%	-14%	-3%	16µM*
NC(=O)C1CCN(C2CC(=O)N(c3ccc(F)c(Cl)c3)C2=O)CC1 (stereo unspecified)	4%	10µM*	1%	-6%
COc1ccc2nc(Nc3ccccc3OC)sc2c1	-8%	?	2%	18µM*
CC(C)=CCc1c(O)ccc(C(=O)Cc2ccccc2)c1O	-6%	35µM*	0%	3%
COc1cccc(-n2c(-c3cccc(S(=O)(=O)N(C)C)c3)n[nH]c2=S)c1	-8%	6%	7.1µM*	3%
O=c1oc2ccccc2c(Nc2cc3ccccc3cc2O)c1[N+](=O)[O-]	6.3µM*	-18%	-8%	-3%
CCOc1ccc(OCCN2CCCCC2)cc1	-16%	17%	29%	-6%
O=C(O)c1ccc2nc3c(nc2c1)-c1ccccc1C3=O	?	-15%	32µM*	?
Cc1ccc(-c2n[nH]c(=S)n2Cc2ccccc2)cc1	9%	-5%	?	13µM*
O=[N+]([O-])c1ccc(C=Nc2cccc3ccccc23)s1	?	22µM*	-13%	1%
SMILES	Giardia FBPA inh	RE007 growth inh	TbPYK inhibitor	LmPK inh
COc1ccc(-n2ccc(-c3nn(-c4cccc(C(F)(F)F)c4)ccc3=O)n2)cc1	-19%	20%	4%	1%
NS(=O)(=O)c1ccc(CCNC(=O)c2ccc[nH]c2=S)cc1	5%	8.9µM*	0%	-7%
COc1ccc(OC)c(N=C2C(=O)Nc3ccccc32)c1	?	-7%	13%	6%
Cn1cc(S(C)=O)c(=O)c2ccc(F)cc21 (stereo unspecified)	.	.	-7%	.
Nc1nc(=S)c2ncn([C@@H]3O[C@H](CO)[C@@H](O)[C@H]3O)c2[nH]1	.	-7%[18.4 µM]	-9%	.
Cc1ccc(C(=O)N2CCc3ccccc32)o1	-1%	?	-29%	14µM*
C#CCCCO/N=C1/C[C@@H](O)[C@@H](O)[C@@H]2[C@H]3C(=O)N(c4ccc(F)cc4F)C(=O)[C@@H]3CC[C@@H]12	4%[12.9 µM]	.	.	.
COC(=O)Nc1ccc(-c2nc(N3CCOCC3)c3cnn(C4CCN(C(=O)OC)CC4)c3n2)cc1	.	.	-1%	.
CN(C)c1ccc(N/C=C/C(=O)c2ccco2)cc1	?	-23%	?	7.1µM*
Cc1ccc(NC(=O)N2CCc3ccccc32)cc1	-19%	?	-26%	25µM*
COc1cc2c(cc1OC)C1O[C@](c3ccsc3)(C2)Oc2cc(-c3ccccc3)oc(=O)c21	7%[12.9 µM]	.	.	-7%[11.5 µM]
N#C/C(=C1/SC[C@@H](c2ccc(Cl)cc2Cl)S1)n1ccnc1	.	.	6%	.
CC(C)OCCCNC(=S)Nc1ccc(S(N)(=O)=O)cc1	14µM*	19%	?	1%
CCCCNC(=O)C(c1ccc(OCC(=O)OC)c(C(=O)OC)c1)N(Cc1ccccn1)C(=O)CCCCCN1C(=O)NC(c2ccc(-c3ccccc3)cc2)C(C(=O)OCc2ccccc2)=C1C (stereo unspecified)	-2%	.	.	.
CCC(=O)CC	14µM*	.	.	.
N#C/C(=C\c1ccc(N2CCOCC2)o1)c1ccccc1	?	?	-28%	2%
Nc1cc(C(=O)O)c(N)c2c1C(=O)c1ccccc1C2=O	?	?	?	25µM*
COc1cccc(N2CCN(C3CC(=O)N(c4ccc(F)c(Cl)c4)C3=O)CC2)c1 (stereo unspecified)	-16%	28µM*	-8%	9%
C[C@@]12C=Cc3occc3[C@H]1CC[C@]13CC(=O)[C@@H](CC[C@H]12)C3	3%	.	.	.
O=c1c2ccccc2nc2c3ccccc3cnn12	1%	-9%	2%	-12%
Cc1ccc(C=C2C(=O)c3ccccc3C2=O)s1	-18%	?	-28%	13µM*
Cc1ccc2c(c1)[C@]13CCCC[C@@H]1[C@@H](C2)N(C)CC3	.	.	-5%	.
C=Cc1ccc(Cn2ccn(-c3ccc(F)c(F)c3)c(=O)c2=O)cc1	.	.	2%	.
C=CCn1c(CSc2ccc(C)cc2)n[nH]c1=S	?	14%	4µM*	-13%
Cc1ccc(S(=O)c2snnc2C)cc1 (stereo unspecified)	6%	7%	-3%	-5%
Cn1cnc([N+](=O)[O-])c1Sc1ncnc2nc[nH]c12	2%	-6%	-11%	-6%
